An excerpt weighted towards active compounds, which were near 4.7% of everything screened.
TIM10 inh = growth inhibitors of isogenic TIM10 control yeast, primary screen, counter-screen for tim10-1 yeast inhibitor project, luminescence, uHTS; actives 1.4% (n = 330,000); inhibition, % at 10 µM; AID 463195, 2010; S. cerevisiae TIM10 strain growth, BacTiter-Glo luminescence, 24 h;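 active = inhibition of 40% or more at the single tested concentration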;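 also: wild-type TIM10 isogenic control strain grown at permissive 25 °C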
SKKanGAS inh = S. pyogenes SKKanGAS growth inhibitors in kanamycin, primary screen, streptokinase expression inhibitor project, SKKanGAS strain, BacTiter-Glo luminescence | 6 h | inhibition, % at 7.5 µM | actives 1.3% (n = 300,000);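 active = mean replicate score, as percent of positive control median, at least 50; inconclusive = mean below 50 but one replicate at or above 50; inactive = mean and every replicate below 50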;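 also: strain carries kanamycin resistance gene driven by streptokinase promoter and grows in 40 µg/ml kanamycin; loss of luminescence reflects streptokinase promoter inhibition or plain growth inhibition; 0% = median of DMSO wells and 100% = positive control at its reference dose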
tim10-1 inh = growth inhibitors of tim10-1 mutant yeast, primary screen, luminescence, uHTS; S. cerevisiae tim10-1 ts strain growth, BacTiter-Glo, 24 h; inhibition, % at 20 µM; actives 2.2% (n = 330,000); AID 463190, 2010;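 active = inhibition of at least 40%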;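 also: mutant grown at 25 °C; 0% = DMSO wells with yeast and 100% = wells holding no yeast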
tim23-1 inh = growth inhibitors of tim23-1 mutant yeast, primary screen, luminescence, uHTS. actives 1.3% (n = 330,000). S. cerevisiae tim23-1 growth, BacTiter-Glo luminescence, 24 h. inhibition, % at 20 µM. AID 463212, 2010;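 active = growth inhibition of the mutant yeast at or above 50%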;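 also: temperature-sensitive mutant grown at 25 °C; plate controls were DMSO-treated mutant yeast for no effect and medium wells lacking yeast for full effect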
PfHsp90 yeast 2 = growth inhibition of PfHsp90-expressing yeast, primary screen, antimalarial PfHsp90 inhibitor project, S. cerevisiae, BacTiter-Glo luminescence, single point, set 2; actives 0.32% (n = 310,000); inhibition, % at 9.4 µM; BacTiter-Glo ATP, 48 h; yeast lacking PDR1 and PDR3 efflux regulators; AID 504621, 2011;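 active = every replicate shows inhibition above about 80%, whatever the replicate mean, limit read from the data; inconclusive = mean inhibition reaches the set limit but some replicate falls short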;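 also: 0% = DMSO neutral controls and 100% = 20 µM radicicol positive controls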
Calb FLC = C. albicans growth inhibition with fluconazole, primary screen, CaCi-2 strain, Alamar Blue fluorescence; actives 0.57% (n = 300,000); growth inhibition, % (test concentration not listed); C. albicans CaCi-2 (fluconazole-resistant clinical isolate) + fluconazole, 48 h;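 active = growth inhibition above about 58% in most replicates, limit read from the data, passing the limit was not always enough; inconclusive = exactly half the replicates above a set limit; inactive = most replicates below a set limit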;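 also: all wells also contain fluconazole at 8 µg/ml as a sub-toxic cotreatment; 0% = median of DMSO wells and 100% = median of geldanamycin control wells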
tim23-1 confirm = tim23-1 mutant yeast growth inhibitors, confirmation, luminescence, single concentration. shares compounds with tim23-1 inh. S. cerevisiae tim23-1 growth, BacTiter-Glo luminescence, 24 h. inhibition, % at 20 µM. actives 83% (n = 4,400). AID 463218, 2010;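 active = inhibition above about 39% in either of two replicate wells at 20 µM, limit read from the data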;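 also: temperature-sensitive tim23-1 mutant grown at 25 °C; 0% = DMSO wells with yeast and 100% = medium wells without yeast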
Starred values were filed as active, the others as inactive; ? = inconclusive; / = not tested or not shown.

SMILES	TIM10 inh	SKKanGAS inh	tim10-1 inh	tim23-1 inh	PfHsp90 yeast 2	Calb FLC	tim23-1 confirm
OC[C@@H]1[C@@H](c2ccc(F)cc2)C(c2cccc(Cl)c2)=NN1c1ccccc1	16	/	21	53*	-24	/	39
Cc1cccn2c(=O)c3cc(C(=O)NC4CCCC4)c(=N)n(C4CCCCC4)c3nc12	-9	-8	27	6	-29	?	/
CSc1nnc(C(C)(C)C)c(=O)n1/N=C/c1ccccc1	33	-1	25	53*	8	-12	51*
COC(=O)C1=NN(c2ccc(C)cc2)C2(S1)SC(C(C)=O)=C(C)N2c1ccccc1 (stereo not drawn)	25	6	35	51*	/	-6	40*
CC(=O)Nc1ccc(NC(=O)C(C)OC(=O)CNS(=O)(=O)c2ccc(Br)cc2Cl)cc1 (stereo not drawn)	-2	-15	-10	-9	-6	-3	/
CCOC(=O)c1csc(NC(=O)c2ccccc2)n1	16	-2	3	18	-23	4	/
OC(CNCc1ccccn1)c1ccccc1 (stereo not drawn)	11	0	8	2	6	-2	/
O=Cc1cn(CCOc2ccccc2F)c2ccccc12	5	8	14	51*	5	3	38*
O=C(Nc1ccc(-c2ccc(N3CCCCC3)nn2)cc1)c1ccco1	30	20	27	63*	/	25	66*
Cc1csc2nc(O)c(C(=O)NCCC3=CCCCC3)c(=O)n12	35	43	34	66*	14	-1	44*
O=C(C#Cc1ccccc1)Nc1cccc(F)c1	39	4	7	54*	-37	-1	52*
CCOC(=O)C1CCN(C(=O)C2CC(=O)N(c3ccc4c(c3)OCCO4)C2)CC1 (stereo not drawn)	4	-4	-3	4	8	-11	/
O=C(NCCC1=CCCCC1)c1cnccn1	-7	6	30	5	42	1	/
COc1ccccc1N1CCN(C(=O)c2cc3ccccc3[nH]2)CC1	24	4	26	52*	-17	11	48*
O=C(N/N=C/C(Br)=C/c1ccccc1)c1ccccc1F	37	3	0	69*	28	12	51*
Cc1ccccc1CSc1nsc(N)n1	11	-1	35	52*	/	-29	50*
Cc1nc2cc(-c3ccccc3)sc2c(=O)n1N	33	63*	36	51*	56	-2	53*
CC(C(=O)NC1(C#N)CCCCC1)N(C)CC(=O)Nc1ccc(Cl)c(Cl)c1 (stereo not drawn)	0	/	13	10	-22	/	/
O=CN(/C=C1\Sc2ccccc2C1=O)Cc1ccccc1	23	1	31	68*	-10	-22	66*
O=C1C=C(c2ccc(O)cc2)C[C@@H](c2ccc(Cl)cc2)C1	-12	/	0	53*	-21	/	38
O=C(Nc1ccc2ccccc2c1)c1ccc(Br)o1	20	2	18	56*	8	-42	52*
COc1cc(/C=C/[N+](=O)[O-])ccc1OC(=O)c1cc2ccccc2oc1=O	25	1	21	80*	106*	-11	73*
Cc1ccc(SCC(=O)Nc2nnc(C(C)(C)C)s2)cc1	-10	1	-9	-7	-2	3	/
CN(Cc1ccco1)c1ncnc2ccc(-c3ccc4c(c3)OCO4)cc12	7	/	22	51*	-10	/	42*
CCOC(=O)c1cnc2c(-c3ccccc3)c(-c3ccccc3)nn2c1C	-2	-10	31	14	-4	4	/
C=C1CCC2[C@](C)(CO[C@@H]3O[C@H](CO)[C@@H](O)[C@H](O)[C@H]3O)CCC[C@@]2(C)[C@@H]1CCC1=CCOC1=O (stereo partly drawn)	2	/	-12	6	-14	/	/
COCc1cc(CN2CCCC2)c(O)c2ncccc12	-3	0	32	1	-6	5	/
Nc1ccc(/C=C/C(=O)c2ccco2)cc1	11	-1	15	33	-5	-33	/

High-throughput results as filed in PubChem.
